Hits are enriched below; roughly 11% of the tested compounds scored in any of these assays.
Gal4-VP16 FLuc: VP16 counterscreen qHTS for inhibitors of ROR gamma transcriptional activity; Potency, µM (highest dose often 53.6 µM), actives largely listed as inhibitors; Drosophila S2 Gal4-VP16 UAS-luciferase, luminescence, 20 h; 310,000 tested, 3.5% active;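 further: Gal4-VP16 expression switched on by copper sulfate through the metallothionein promoter; nearly all actives have a fitted effect of over 50% in size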
SW480 rereplic: A quantitative high throughput screen for small molecules that induce DNA re-replication in SW480 colon adenocarcinoma cells; SW480 DNA re-replication, Hoechst DNA content imaging, 48 h; Potency, µM (doses to about 46.1 µM), most hits filed as activators; 340,000 tested, 1.8% active; further: nearly all actives have a fitted effect of over 55% in size
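First, 250 cells per well were seeded. Next, compound or vehicle (23 nL) was pinned in, plates sat 48 hr at 37 C. Finally Hoechst was added for 40 min before fluorescence scanning.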
MCF10A rereplic: A quantitative high throughput screen for small molecules that induce DNA re-replication in MCF 10a normal breast cells. MCF 10A DNA re-replication, Hoechst nuclear intensity, 48 h. 350,000 tested, 2.9% active. Potency, µM (top dose mostly 46.1 µM), usual class: activators; further: nearly all actives have a fitted effect of over 50% in size
RORg inh: qHTS for inhibitors of ROR gamma transcriptional activity | 310,000 tested, 5.4% active | Drosophila S2 Gal4-RORgamma UAS-luciferase reporter, 20 h | Potency, µM (highest dose often 53.6 µM), most hits filed as inhibitors; further: nearly all actives have a fitted effect of over 60% in size
Target sequence (P51450 whole entry, looked up, the tested form may be a part): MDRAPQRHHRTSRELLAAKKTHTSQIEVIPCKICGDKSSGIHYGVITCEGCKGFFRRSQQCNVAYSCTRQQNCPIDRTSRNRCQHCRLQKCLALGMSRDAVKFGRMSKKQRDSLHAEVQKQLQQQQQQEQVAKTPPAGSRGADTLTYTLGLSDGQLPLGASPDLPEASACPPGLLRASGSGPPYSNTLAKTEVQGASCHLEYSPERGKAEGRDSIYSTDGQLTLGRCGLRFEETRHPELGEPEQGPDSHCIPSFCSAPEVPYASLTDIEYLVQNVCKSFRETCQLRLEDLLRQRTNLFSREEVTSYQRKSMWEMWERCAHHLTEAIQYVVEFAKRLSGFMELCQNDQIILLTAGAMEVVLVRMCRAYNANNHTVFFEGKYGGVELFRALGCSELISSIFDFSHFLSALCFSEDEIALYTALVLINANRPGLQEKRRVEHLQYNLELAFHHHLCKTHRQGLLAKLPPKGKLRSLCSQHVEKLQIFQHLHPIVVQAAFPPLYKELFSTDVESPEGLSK
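Luciferase reporter read in Schneider cells carrying Gal4-RORγ (mouse) and UAS-Photinus luciferase; cells given compound 1 h before 700 uM copper sulfate induction, then incubated 20 h at ambient temperature.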
IL-1B inflam inh: qHTS for Inhibitors of Inflammasome Signaling: IL-1-beta AlphaLISA Primary Screen; THP-1 LPS/ATP IL-1B secretion, AlphaLISA, 16 h; hits give low values; activity change, % at 57.5 µM; 360,000 tested, 4.7% active; in the data active means activity change below about -50%; inconclusive means mostly about -30% to -49%
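Secreted IL-1B measured by AlphaLISA bead assay after 16 h compound exposure of THP-1 cells; compounds (final up to 57.5 uM) added 1 h before LPS (250 ng/mL) and ATP (1.25 mM) stimulation; lower signal means less secretion.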
Large screens that a line does not name were inactive. Unless noted, the call rests on the fitted dose curve; in most records, active means well fitted curve in the direction sought with a large enough effect; inconclusive means small, poorly fitted or top-dose-only effect, or another doubt; inactive means no such curve, though single readings can be large; an effect the other way counts as inactive or inconclusive.

O=[N+]([O-])c1ccc(CSc2ccc(S(=O)(=O)N3CCOCC3)cn2)cc1	IL-1B inflam inh -63.6 (no result: Gal4-VP16 FLuc, RORg inh)
O=C(NCC1CCCCC1)c1csc([C@@H]2O[C@H](CO)[C@H](O)[C@H](O)[C@H]2O)n1	none (no result: Gal4-VP16 FLuc, SW480 rereplic, MCF10A rereplic, RORg inh)
O=C(COc1c(Br)cc(Br)c2cccnc12)Nc1ccccc1F	Gal4-VP16 FLuc 20µM, RORg inh inconclusive
CSc1nc(SCC(=O)NC(c2ccccc2)c2ccccc2)c2c3c(sc2n1)CN(C)CC3	Gal4-VP16 FLuc inconclusive, SW480 rereplic 5.8µM, MCF10A rereplic 5.17µM, IL-1B inflam inh inconclusive
COc1ccc(OC)c(C=Cc2ccc([N+](=O)[O-])cc2)c1	none (no result: Gal4-VP16 FLuc, SW480 rereplic, MCF10A rereplic, RORg inh)
NC(=O)c1cnn2c(C(F)(F)F)cc(-c3ccccc3)nc12	none
COCCN1C(=O)N(c2ccc(OC)cc2)C(=O)C1CC(=O)Nc1cccc(F)c1 (configuration not stated)	MCF10A rereplic 0.92µM
COc1cccc(-c2ccc3ncnc(NC4CC4)c3c2)c1	Gal4-VP16 FLuc inconclusive (no result: SW480 rereplic, MCF10A rereplic, IL-1B inflam inh)
CC(OC(=O)c1cc(S(=O)(=O)N2CCOCC2)ccc1Br)C(=O)N1CCOCC1 (configuration not stated)	none (no result: Gal4-VP16 FLuc, RORg inh)
COc1cccc2cc(C(=O)NCc3ccccc3Cl)c(=O)oc12	none
CC(C)C(N)c1csc(Nc2nncc3ccccc23)n1 (configuration not stated)	none (no result: Gal4-VP16 FLuc, SW480 rereplic, MCF10A rereplic, RORg inh)
COc1ccc(NC(=S)N2CCN(Cc3ccccc3)CC2)c(OC)c1	none
O=C1NC(=O)N2CCSC2(Cc2ccccc2)N1 (configuration not stated)	none (no result: Gal4-VP16 FLuc, RORg inh)
COc1ccccc1N1CCN(C(=O)C2CCN(S(=O)(=O)c3ccc4c(c3)CC(C)N4C(=O)C3CC3)CC2)CC1 (configuration not stated)	RORg inh inconclusive, IL-1B inflam inh -52.6
COc1ccc(-c2cn3nc4c(nc3n2)CCCC4)cc1	Gal4-VP16 FLuc 1.26µM, SW480 rereplic inconclusive, RORg inh inconclusive
O=C1NC[C@H](CCCCN2C[C@H](Cc3ccccc3)N(CCc3ccc(O)cc3)C(=O)C2=O)N(CCc2ccccc2)C1=O	none (no result: Gal4-VP16 FLuc, SW480 rereplic, MCF10A rereplic, RORg inh)
O=C(Nc1nc2ccccc2[nH]1)c1ccc(S(=O)(=O)N2CCOCC2)cc1	Gal4-VP16 FLuc inconclusive, MCF10A rereplic inconclusive
O=c1cnc2cnc(OCc3ccccc3)nc2n1Cc1ccc(F)cc1	none (no result: SW480 rereplic, MCF10A rereplic, IL-1B inflam inh)
Cc1cc2ccccc2n1CCNC(=O)c1ccccc1	Gal4-VP16 FLuc 2.5µM, MCF10A rereplic inconclusive, RORg inh 4.5µM
O=C(Nc1cccc(C(F)(F)F)c1)c1cccnc1NCCO	none
O=C(Cc1ccc([N+](=O)[O-])cc1)Nc1cccc(C(=O)N2CCCCC2)c1	none (no result: Gal4-VP16 FLuc, RORg inh)
COc1ccc(NC(=O)c2sc3nc(C)cc(C)c3c2N)c(OC)c1	SW480 rereplic 14.6µM, MCF10A rereplic inconclusive (no result: Gal4-VP16 FLuc, RORg inh)
COc1ccc(C(=O)/C=C/C(=O)N(CC(=O)NC2CCCCC2)Cc2ccc(F)cc2)c(O)c1	Gal4-VP16 FLuc 7.1µM, SW480 rereplic inconclusive, MCF10A rereplic inconclusive, IL-1B inflam inh -98
NC(=O)C1CCN(c2nc(-c3ccccc3)nc3c2oc2ccccc23)CC1	IL-1B inflam inh -71
Cc1ccccc1NC(=S)N(CCN1CCCCC1)Cc1ccco1	none
O=C(Nc1ccc(Cl)c(Cl)c1)C1C2C=CC3(O2)C1C(=O)N(CCN1CCCCC1)C3C(=O)NC1CCCCC1 (configuration not stated)	SW480 rereplic inconclusive, MCF10A rereplic inconclusive, IL-1B inflam inh -81
CCN(CC)CCSc1nnc2c3cc(F)ccc3n(Cc3ccccc3)c2n1	SW480 rereplic inconclusive, MCF10A rereplic inconclusive, IL-1B inflam inh -64
Cc1cccc(N(C(=O)c2snc(C(N)=O)c2N)C(C(=O)NCC2CCCO2)c2c[nH]c3ccccc23)c1 (configuration not stated)	IL-1B inflam inh inconclusive
Cc1ccc(Cl)cc1NC(=O)C(=O)N1CCCCC1	none
O=C1N=C2SCCN2/C1=C\c1ccc(Cl)cc1	MCF10A rereplic 18.4µM, IL-1B inflam inh -67.8
C[C@@H](C(=O)NCc1ccccc1)N1C(=O)C2CC=CCC2C1=O (some centres not stated)	none
CC1(C)CC[C@]2(C(=O)O)CC[C@]3(C)C(=CCC4[C@@]5(C)CC[C@H](O)C(C)(C)C5CC[C@]43C)C2C1 (some centres not stated)	RORg inh 6.31µM
Cc1ccc(/C=N/NC(=S)NCCc2ccccc2)s1	Gal4-VP16 FLuc 2.24µM, RORg inh 0.224µM
C/C(=N\Nc1ncc(Cl)cc1Cl)c1ccc2c(c1)OCO2	Gal4-VP16 FLuc inconclusive, RORg inh 7.08µM
COC(=O)c1cc(=O)n(Cc2ccco2)c(=Nc2ccc(F)c(Cl)c2)s1	Gal4-VP16 FLuc inconclusive, SW480 rereplic inconclusive, MCF10A rereplic 7.3µM, RORg inh inconclusive, IL-1B inflam inh -105
O=C(NC1CC1)c1ccc2nc([C@@H]3O[C@H](CO)[C@H](O)[C@H](O)[C@H]3O)[nH]c2c1	none (no result: Gal4-VP16 FLuc, SW480 rereplic, MCF10A rereplic, RORg inh)
CN(c1ccccc1)S(=O)(=O)c1cccc(NC(=O)CSc2nnc(N)s2)c1	Gal4-VP16 FLuc inconclusive, RORg inh inconclusive
CC(=O)N1CCc2c(sc(NC(=O)c3ccc(S(=O)(=O)N(C)CC4CCCO4)cc3)c2C(N)=O)C1 (configuration not stated)	none (no result: Gal4-VP16 FLuc, SW480 rereplic, MCF10A rereplic, RORg inh)
CNC(=O)[C@H](C)/C=C/C(NC(=O)OCc1ccccc1)c1ccc(C(=O)OC)cc1 (some centres not stated)	none (no result: SW480 rereplic, MCF10A rereplic, IL-1B inflam inh)
Cc1ccc2nc(-c3ccccn3)cc(C(=O)NCCc3ccc(F)cc3)c2c1	RORg inh 10µM
CCOC(=O)C1(Cc2ccccc2)CCCN(C(=O)c2cnn(CC)c2)C1 (configuration not stated)	Gal4-VP16 FLuc inconclusive
CCn1c2ccc(C)cc2c2nnc(SCCN3CCOCC3)nc21	IL-1B inflam inh -64.2
CCCN(CC1CC1)C(=S)Nc1ccc(Oc2ccccc2)cc1	Gal4-VP16 FLuc 8.9µM, MCF10A rereplic inconclusive, RORg inh 13µM
Cc1ccc(NC(=S)NCc2ccc3[nH]c4c(c3c2)CCCC4)cc1	Gal4-VP16 FLuc 2.8µM, SW480 rereplic inconclusive, RORg inh 7.9µM, IL-1B inflam inh inconclusive
CCc1nc2ccc(C(=O)O)cc2nc1CC	Gal4-VP16 FLuc inconclusive, RORg inh 0.71µM
Oc1ccccc1C(Nc1nccs1)c1ccc2cccnc2c1O (configuration not stated)	Gal4-VP16 FLuc 5µM, MCF10A rereplic inconclusive, RORg inh inconclusive
CN(C)c1ccc(S(=O)(=O)N2CCCCC2)cc1NC(=O)CCNC(=O)c1ccc(Cl)cc1	none (no result: Gal4-VP16 FLuc, RORg inh)
CCc1cc(Cn2nc(-c3ccccc3)cc2C(=O)NCC2CC2)on1	MCF10A rereplic 0.15µM (no result: Gal4-VP16 FLuc, RORg inh)
CCCCCCc1cc2cc(/C(N)=N/NC(=O)c3ccncc3)c(=O)oc2cc1O	SW480 rereplic 1.6µM, MCF10A rereplic 1.3µM (no result: Gal4-VP16 FLuc, RORg inh)
COc1ccccc1CN(C)C(=O)C(c1ccccc1)c1ccccc1	SW480 rereplic inconclusive, MCF10A rereplic inconclusive, RORg inh inconclusive, IL-1B inflam inh -82
Nc1c(C(=O)NCC2CCCO2)c2nc3ccccc3nc2n1-c1ccccc1 (configuration not stated)	SW480 rereplic inconclusive, MCF10A rereplic inconclusive
COCc1ccc(C(=O)Nc2cccc(S(=O)(=O)N(C)c3ccccc3)c2)cc1	none (no result: Gal4-VP16 FLuc, RORg inh)
